Screening data as filed in PubChem BioAssay.
Hits are enriched below; roughly 4.6% of the tested compounds scored in any of these assays.
TRHR enhancer-1: allosterically enhances the human TRH receptor | P34981 | TRHR cells, fluo-8 calcium fluorescence, EC20 TRH enhancement | enhancement, % at 2 µM | 360,000 tested, 0.66% active | AID 493056; in the data active = enhancement above about 30%; note: 0% is about no effect
Target sequence (P34981 whole entry, looked up): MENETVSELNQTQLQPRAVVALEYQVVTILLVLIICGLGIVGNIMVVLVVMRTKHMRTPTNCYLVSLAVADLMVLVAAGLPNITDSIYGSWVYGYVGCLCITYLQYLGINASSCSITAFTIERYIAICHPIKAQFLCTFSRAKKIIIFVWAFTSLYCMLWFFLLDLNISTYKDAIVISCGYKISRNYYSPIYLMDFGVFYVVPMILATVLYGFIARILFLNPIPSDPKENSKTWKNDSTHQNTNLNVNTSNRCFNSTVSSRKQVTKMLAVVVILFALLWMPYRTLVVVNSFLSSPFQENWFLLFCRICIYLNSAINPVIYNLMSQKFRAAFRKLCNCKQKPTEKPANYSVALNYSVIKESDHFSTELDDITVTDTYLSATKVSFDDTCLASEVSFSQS
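Enhancer read-out: after compound pinning and an initial kinetic agonist-mode read, an EC20 of TRH (10 nM final) was injected and fluo-8 calcium signal (Ex 480/Em 530) followed at 1 s/cycle for 100 cycles in TRHR-expressing cells.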
D1 PAM: enhances dopamine response at the human D1 receptor. HEK293 TREx D1 cells, calcium flux, dopamine EC20 potentiation. AID 504651. potentiation, % at 10 µM. P21728. 360,000 tested, 0.036% active; in the data active = potentiation above about 30%; note: 0% is about no effect
TRHR agonist-1: activates the human TRH receptor | AID 493084 | TRHR cells, calcium flux fluo-8, FDSS agonist mode | 360,000 tested, 0.18% active | P34981 | activation, % at 2 µM; in the data active = activation above about 30%; note: 0% is about no effect
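Fluo-8-loaded TRHR cells; 10 s baseline, compound added, kinetic Ca2+ fluorescence read 1/s, agonist mode.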
D1 ag: human D1 receptor agonism; P21728; HEK293 T-REx D1 cells, calcium flux, agonist mode; activation, % at 2 µM; 360,000 tested, 1% active; AID 504660; in the data active = activation above about 30%; note: 0% is about no effect
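Agonism was scored from calcium flux recorded over 180 s (1 read/s) after pintool compound addition, following a 10-cycle baseline. Cells were inducible force-coupled HEK293 TREx D1, plated overnight at 30 C and loaded with no-wash calcium dye.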
D1 antag: antagonists of human D1 dopamine receptor. AID 504652. 360,000 tested, 3.2% active. activity change, negative = inhibition, % at 10 µM. P21728. HEK293 TREx D1 cells, calcium flux, dopamine EC80; stronger effect = lower value; in the data active = activity change below about -30%; note: % is set by controls: 0 for no effect and ±100 for the full control effect
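Compound effects on dopamine-evoked calcium signalling were measured in tetracycline-induced HEK293 Trex D1 cells. Dopamine at EC80 followed a 180 s compound pre-read, and fluorescence was tracked kinetically for 180 s more.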
Epigenetic reg: regulators of epigenetic silencing causing reporter derepression in mouse cells; murine LDR cells, GFP reporter derepression, 30 h; Potency, µM (doses to about 53.9 µM), inactives show at the top dose GFP activation, hits mostly activators; 280,000 tested, 0.2% active; note: potency is the fitted concentration of half-maximal effect; % of control where 0% means no effect; nearly all actives have a fitted effect of over 60% in size
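Reporter derepression read as number of fluorescent GFP-positive objects, 20-120 um in size, counted by laser-scanning cytometer. Mouse LDR line with an epigenetically silenced CMV-GFP locus; compound incubation 30 h, 37 C.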
TRHR enhancer-2: confirmation of human TRH receptor allosteric enhancers; TRH receptor cell assay, enhancer confirmation qHTS; 970 tested, under 10 active; shares compounds with TRHR enhancer-1; activity change, negative = inhibition, % at 46.1 µM;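 note: compound effect scored on response to added TRH at EC20 of 10 nM; 0% is about no effect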
TRHR agonist-2: confirmation of human TRH receptor agonists | shares compounds with TRHR enhancer-1 | TRHR-expressing cells, agonist activation read-out | Potency, µM (titrated, usually from 46.1 µM), inactives show at the top dose activation, usual class: activators | 970 tested, 8% active; note: potency is the fitted concentration of half-maximal effect; 0% is about no effect; nearly all actives have a fitted effect of over 75% in size
An asterisk follows results filed as active; ? = inconclusive; · = not tested or not shown. Unless noted, calls come from the whole dose curve; as a rule, active = well fitted curve in the direction sought with a large enough effect; inconclusive = small, poorly fitted or top-dose-only effect, or another doubt; inactive = no such curve, though single readings can be large; an effect the other way counts as inactive or inconclusive.

SMILES	TRHR enhancer-1	D1 PAM	TRHR agonist-1	D1 ag	D1 antag	Epigenetic reg	TRHR enhancer-2	TRHR agonist-2
O=S(=O)(c1ccccc1)N1CCN2CCCC2C1 (stereo not given)	56.5*	2.2	1.0	5.1	-15.1	·	0.0	-0.4%
O=C(Nc1ccc2c(c1)OCCO2)c1cccn(Cc2cccc(F)c2)c1=O	0.1	1.9	0.1	1.4	·	2.7%	·	·
CC1(C)OC(c2ccccc2)=C/C(=C/C=C2C(=O)NC(=O)NC2=O)O1	14.6	-1.1	29.7	52.1*	-5.0	0.2%	-5.9	?
CN1CC=C2C(C#N)=C(N)C(C#N)(C#N)C(c3ccncc3)C2C1 (stereo not given)	8.7	-4.2	26.7	15.8	2.6	-1.9%	-4.4	?
COC(=O)CN1CN(c2ccccc2)C2(CCN(Cc3ccc4ccccc4c3)CC2)C1=O	·	·	·	·	·	-0.4%	·	·
CN1CCN(c2ccc(S(=O)(=O)C(F)(F)F)cc2[N+](=O)[O-])CC1	43.1*	-8.2	1.3	6.7	-8.5	-1.0%	-4.3	8.3%
Oc1ccc2[nH]cc(CCCCN3CC=C(c4ccccc4)CC3)c2c1	·	·	·	·	·	2.1%	·	·
